An excerpt weighted towards active compounds, which were near 5.8% of everything screened.
Luciferase inh – qHTS Assay for Inhibitors of Firefly Luciferase; Potency, µM (top dose mostly 57.1 µM), for the others: top-dose activity change, negative = inhibition, actives largely listed as inhibitors; AID 411, 2009; Luciferin 4-monooxygenase (Photinus pyralis), P08659; 72,000 tested, 2.2% active; purified firefly luciferase, luminescence, 8 min; also: % is scaled to controls: 0 for no effect and ±100 for the full control effect; nearly all actives have a fitted effect of over 40% in size
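Luminescence read-out after 8 min at room temperature; enzyme reaction used luciferin plus 10 uM ATP (linear range) in imidazole buffer pH 7.2 with KCl, MgCl2, Tween 20 and BSA. Each sample was run as a titration.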
TSHR ag – qHTS Assay for Agonists of the Thyroid Stimulating Hormone Receptor; HEK293-CNG-TSHR cells (CNG channel as cAMP sensor), membrane potential dye, cAMP; Potency, µM (top dose mostly 57.1 µM), inactives show at the top dose activation, hits mostly activators; 73,000 tested, 0.48% active; active = well fitted activation curve with a large enough effect in the main read-out, with a control signal flat, not every such curve was filed as active; inconclusive = small, poorly fitted or top-dose-only effect, or a change in a side signal; inactive = no such curve, though single readings can be large or run the other way; % of control where 0% means no effect;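 also: the control signal comes from parental cells without the receptor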
Target sequence (P16473 whole entry, looked up): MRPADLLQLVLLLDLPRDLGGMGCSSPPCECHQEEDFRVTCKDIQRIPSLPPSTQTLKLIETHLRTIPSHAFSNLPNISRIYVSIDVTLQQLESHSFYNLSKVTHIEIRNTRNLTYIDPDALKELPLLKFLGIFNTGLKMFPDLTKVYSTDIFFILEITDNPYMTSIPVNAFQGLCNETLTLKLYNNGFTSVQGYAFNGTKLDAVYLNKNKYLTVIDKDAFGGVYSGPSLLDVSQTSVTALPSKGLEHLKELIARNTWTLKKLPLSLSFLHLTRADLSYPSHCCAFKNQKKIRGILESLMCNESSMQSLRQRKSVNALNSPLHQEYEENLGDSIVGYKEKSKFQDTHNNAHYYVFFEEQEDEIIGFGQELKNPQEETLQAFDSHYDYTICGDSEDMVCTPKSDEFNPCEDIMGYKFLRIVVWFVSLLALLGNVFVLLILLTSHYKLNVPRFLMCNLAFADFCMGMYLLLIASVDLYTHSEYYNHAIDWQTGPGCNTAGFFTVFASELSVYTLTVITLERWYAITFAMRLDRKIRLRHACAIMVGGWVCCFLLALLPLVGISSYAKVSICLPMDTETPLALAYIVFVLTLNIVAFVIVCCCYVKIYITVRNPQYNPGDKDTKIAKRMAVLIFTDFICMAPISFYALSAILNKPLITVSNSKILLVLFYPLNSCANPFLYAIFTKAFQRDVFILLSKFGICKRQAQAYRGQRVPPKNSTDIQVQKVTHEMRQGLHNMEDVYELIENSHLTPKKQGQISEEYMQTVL
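HEK 293 cells stably expressing TSHR and a modified CNG channel, with CNG-only parental cells as counterscreen, were preloaded 60 min at room temperature with membrane potential dye containing 100 uM RO 20-1724. Compound exposure was 30 min, and depolarization was read as fluorescence at 590 nm.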
HEK293 cAMP ctrl – qHTS Assay for Agonists of the Thyroid Stimulating Hormone Receptor: Activators of Intracellular cAMP Concentrations in Parental HEK 293 | parental HEK293 CNG cAMP sensor, membrane potential fluorescence | Potency, µM (highest dose often 57.1 µM), inactives show at the highest dose activation, most hits filed as activators | 73,000 tested, 2.5% active; also: % of control where 0% means no effect; nearly all actives have a fitted effect of over 55% in size
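Counterscreen for endogenous-receptor signalling: CNG-channel HEK 293 cells report cAMP rise by membrane depolarization. After 60 min dye equilibration with 100 uM RO 20-1724, compounds incubated 30 min before bottom-read fluorescence at 590 nm.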
GBA mod – Glucocerebrosidase | Potency, µM | Lysosomal acid glucosylceramidase (Homo sapiens), P04062 | purified enzyme, resorufin glucoside fluorescence (screen aimed at inhibitors), 20 min | 48,000 tested, 1.1% active; in the data active = potency below about 15 µM; inconclusive = mostly about 16 µM to 33 µM;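 also: the screen sought inhibitors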
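Wild-type enzyme at 0.2 nM final in 50mM citric acid/KH2PO4, 10mM sodium taurocholate, 0.01% tween-20, pH 5.9, with resorufin beta-D-glucopyranoside at 30 uM final. Compounds titrated, 20 min at RT, red fluorescence read; AC50 from titration.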
PK Bst – Pyruvate Kinase. 51,000 tested, 1.2% active. AID 361, 2006. purified pyruvate kinase, luminescence ATP production; ribose 5-phosphate activator present at AC10. Potency, µM; in the data active = potency below about 11 µM; inconclusive = mostly about 12 µM to 25 µM;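 the screen sought inhibitors and activators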;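 also: scaled between full activation by ribose 5 phosphate and full inhibition by luteolin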
Numbers without * were called inactive; i = inactive; ? = inconclusive; . = no result given; [ ] = another dose, or the depositor's remark. Unless noted, calls follow the shape of the dose curve; as a rule, active = well fitted curve in the direction sought with a large enough effect; inconclusive = small, poorly fitted or top-dose-only effect, or another doubt; inactive = no such curve, though single readings can be large; an effect the other way counts as inactive or inconclusive. Potency is read from the fitted curve at half-maximal effect.

SMILES	Luciferase inh	TSHR ag	HEK293 cAMP ctrl	GBA mod	PK Bst
COCCNc1ncnc2c1cnn2-c1ccc(Cl)cc1	10µM*	.	.	.	10*
CCCCCCC1=Cc2cc(OC)c(OC)cc2C(CC(=O)/C=C/OC)O1 (stereo not given)	.	-2.8%[11.4 µM]	3.2%[11.4 µM]	.	.
CCn1c2ccccc2c2cc(NC(=O)C3CCN(S(=O)(=O)c4cccs4)CC3)ccc21	0.7%	-8.1%	-26.2%	2.78*	>57
COC(=O)[C@H](Cc1ccccc1)NC(=O)[C@@H](C)CO	-1.5%[11.4 µM]	-6.5%[11.4 µM]	-3.6%[11.4 µM]	.	.
COc1ccc(-c2nc3cnc(OC)nc3n(Cc3cccc(OC)c3)c2=O)cc1	0.2%[11.4 µM]	9.6%	15.1%	.	.
CCOC(=O)Cn1nc(-c2ccc(Cl)cc2)cc1N	-5.7%	?	?	>76.9	5.79*
Cc1ccccc1-c1cncnc1NCc1ccccc1	1.8%[2.29 µM]	?	?	.	.
O=C(Cc1cc(=O)[nH]c(=O)[nH]1)NCCN1CCOCC1	7.94µM*	22.4%	25.1%	.	.
Cc1ccc(-c2nc(CS(=O)(=O)CC(=O)N3CCc4ccccc4C3)c(C)o2)cc1	-0.3%	?	1.58µM*	.	.
COc1ccc(C(=O)N2CCC[C@@]3(CCN(c4ncccn4)C3)C2)cc1	0.0%[11.4 µM]	7.4%	1.3%	.	.
O=C1CCC(C(=O)Nc2cccc3ccccc23)N1 (stereo not given)	-0.1%	-5.9%	-0.2%	>76.9	>57
CCN(CC)c1ccc(NC(=O)Nc2cccc(C(C)=O)c2)cc1	7.94µM*	-30.5%	-13.0%	>76.9	9*
CCOC(=O)c1c(C)c(C(=O)Nc2cc(F)ccc2F)c(C)n1C	-0.9%	?	7.94µM*	>76.9	>57
CC1C(O)=C(c2nc3ccccc3[nH]2)C(=N)N1c1ccccc1 (stereo not given)	25.1µM*	15.0%	5.3%	>76.9	.
CC(=O)OC[C@@H]1O[C@@H](Oc2cc(OC(C)=O)c3c(=O)cc(-c4ccc(OC(C)=O)c(OC(C)=O)c4)oc3c2)[C@H](OC(C)=O)[C@H](OC(C)=O)[C@@H]1OC(C)=O	2.5%[11.4 µM]	-2.8%	-15.5%	.	.
CNC(=O)[C@H](C)/C=C(\c1cccnc1)C(NC(=O)OCc1ccccc1)c1ccc(C(=O)OC)cc1 (stereo not given in full)	.	1.4%	6.5%	.	.
O=C(Nc1cccc(C(F)(F)F)c1)C1CCCN(c2ncccn2)C1 (stereo not given)	-1.3%	?	25.1µM*	.	>57
CCOC(=O)c1c(NC(=O)c2nn(CC)cc2Br)sc2c1CCCCC2	3.0%	7.1%	-2.3%	5.22*	>57
Cc1ccc(NC(=O)C(C)Sc2nnc(-c3cccnc3)o2)cc1 (stereo not given)	0.6%	-6.4%	1.3%	>76.9	>57
Cc1cc(OCC(=O)Nc2ccc3c(c2)OCCO3)ccc1Cl	7.4%	?	0.251µM*	>76.9	>11.4
CCCN1C=CC(=C2C(=O)c3ccccc3C2=O)C=C1	0.159µM*	-7.3%	-7.8%	.	.
Cc1ccccc1N=C(N)Nc1ccccc1C	0.3%	?	15.8µM*	.	.
CN(C)c1ncnc2ccc(-c3cccnc3)cc12	0.6%[2.29 µM]	4.0%	15.2%	.	.
O=C(Nc1nc(-c2ccccc2)ns1)c1cccs1	2.7%	10.9%	2.1%	>76.9	>57
COc1cccc(OC)c1-c1nnc(-c2cn(C)c3ccccc23)o1	-0.2%	?	20µM*	>76.9	>57
SMILES	Luciferase inh	TSHR ag	HEK293 cAMP ctrl	GBA mod	PK Bst
COc1ccc(C2=Nn3c(nnc3-c3ccccc3)SC2)cc1OC	-0.6%[25.5 µM]	.	.	.	>25.6
O=S1(=O)C=C(Sc2nc3ccccc3s2)c2ccccc21	12.6µM*	1.3%	11.2%	10.6*	>57
CCOC(=O)CCn1nc(-c2ccc(Cl)cc2)cc1N	-2.0%	?	7.3%	>76.9	.
Cc1ccc(Cc2c(C)nc3nc(SCC(=O)NCc4ccco4)nn3c2C)cc1	-0.4%	?	15.8µM*	>76.9	>57
N#Cc1cccc(-c2nc(NCc3ccccc3)c3ccccc3n2)c1	0.3%[2.29 µM]	14.7%	7.4%	.	.
Cc1ccc(-c2nnc3sc(C4COc5ccccc5O4)nn23)cc1 (stereo not given)	-0.1%	?	25.1µM*	>76.9	>57
CC(C)c1ccc(NC(=O)c2cccnc2)cc1	15.8µM*	-10.5%[11.4 µM]	1.8%[11.4 µM]	.	.
Cc1nc2ccccc2nc1-c1ccc(N=[N+]([O-])c2ccc(-c3nc4ccccc4nc3C)cc2)cc1	0.6%[11.4 µM]	-0.4%[11.4 µM]	-11.3%[11.4 µM]	.	.
COC(=O)NC(c1cccc(F)c1)[C@]1(C(C)=O)CCCC1=O (stereo not given in full)	.	-2.0%[11.4 µM]	-3.8%[11.4 µM]	.	.
CCOc1ccc2nc(NC(=O)c3ccc(S(=O)(=O)N4CCOCC4)cc3)sc2c1	0.2%	-6.0%[11.4 µM]	9.6%	>76.9	>57
CCOC(=O)CSc1nc2c(sc(=S)n2Cc2ccco2)c(=O)n1-c1ccccc1	0.0%	?	1.26µM*	?	>57
OCCOCCNc1ncnc2c1cnn2-c1ccccc1	-10.9%[25.5 µM]	.	.	.	>25.6
COc1ccc(-c2nnc(SC(C)C(=O)Nc3ccc4c(c3)OCCO4)o2)cc1 (stereo not given)	20µM*	-1.2%	-10.8%	>76.9	.
CN(C)c1cccc(-c2nnc(SCCCC#N)o2)c1	15.8µM*	-0.1%	-4.7%	>76.9	i
CCOc1ccc2nc(NC(=O)COC)sc2c1	20µM*	4.5%	-1.0%	>76.9	i
CN1CCN(c2ncnc3ccc(-c4ccccc4C(F)(F)F)cc23)CC1	0.3%[2.29 µM]	?	?	.	.
Cc1cc(C(=O)CSc2nnnn2-c2ccccc2)c(C)n1CC1CCCO1 (stereo not given)	-4.7%	?	25.1µM*	>76.9	>57
O=C(CN1CCN(S(=O)(=O)c2ccc(Br)cc2)CC1)Nc1ccccc1F	.	?	31.6µM*	.	.
CCC[C@H]1C[C@H](C(=O)N[C@@H]([C@H]2O[C@@H](SC)[C@@H](O)[C@@H](O)[C@@H]2O)[C@H](C)Cl)N(C)C1	2.3%[25.5 µM]	-11.3%[25.6 µM]	-2.6%[25.6 µM]	.	.
CC(=NC1CCCCC1)c1ccccc1O	0.5%[11.4 µM]	-0.8%[11.4 µM]	0.5%[11.4 µM]	.	.
O=C(O)[C@H]1CCCC[C@@H]1C(=O)Nc1nc2ccccc2[nH]1	-1.1%[11.4 µM]	1.1%[11.4 µM]	-0.6%[11.4 µM]	.	.
O=c1c(-c2ccccc2)nc2cnc(N3CCOCC3)nc2n1Cc1cccs1	-0.2%[11.4 µM]	13.3%	13.9%	.	.
CCCc1cc(=O)n2[nH]c(-c3cc(OC)c(OC)c(OC)c3)nc2n1	1.6%	25.1µM*	14.3%	>76.9	>57
COC(=O)c1ccc(NC(=O)N2CCOCC2)cc1	-2.2%	-4.9%	3.6%	>76.9	>57
CN(c1ccccc1)C(c1ccc(F)cc1)c1nnnn1C1CCCC1 (stereo not given)	-3.2%	?	12.6µM*	>76.9	>57
Cc1nn(C)c(C)c1S(=O)(=O)N1CCCC(C(=O)NC2CCCCCC2)C1 (stereo not given)	1.6%	?	?	.	.
CC(C)CO/N=C1/[C@H]2O[C@@H]2[C@@H](O)[C@H]2[C@H]1CCn1c(=O)n(-c3ccccc3)c(=O)n12	0.3%[11.4 µM]	0.1%[11.4 µM]	-5.4%[11.4 µM]	.	.
CC1CC(C)(C)Nc2ccc(OC(=O)c3ccco3)cc21 (stereo not given)	12.6µM*	20.6%	-3.6%	.	.
COc1ccc2[nH]cc(CCNc3ncncc3-c3ccccc3OC)c2c1	1.7%[2.29 µM]	?	3.16µM*	.	.
COc1ccccc1CNc1cc(-c2ccccc2Cl)ncn1	0.1%[2.29 µM]	?	15.8µM*	.	.
